Values without a mark were called inactive. Active and inactive are the calls of the source.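 Rule for the calls: active = thallium flux through the channel raised or lowered by more than 3 SD from vehicle-only wells, actives on both sides; inactive = the rest.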
Assays:
Assay in all cases: BK channel mutant inhibitors and activators – cell-based, U2OS BacMam, thallium flux, beta subunits, selectivity assay, profiling panel (AID 1259406);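 note: initial slope of Thallos dye fluorescence rise after thallium is added; log ratio against the mean of 0.3% DMSO vehicle wells on the same plate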
[1] = tested on: F380Y; details: U2OS BacMam BK variants, at 30 µM
[2] = tested on: F380Y/beta1; details: U2OS BacMam BK variants, at 30 µM
[3] = tested on: F380Y/beta2Delta; details: U2OS BacMam BK variants, at 30 µM
[4] = tested on: F380Y/beta4; details: U2OS BacMam BK variants, at 30 µM
[5] = biological target: Calcium-activated potassium channel subunit alpha-1 (Homo sapiens) + Leucine-rich repeat-containing protein 26 (Homo sapiens) (UniProt Q12791+Q2I0M4); details: U2OS BacMam BK variants, F380Y/Slo1WT/gamma1, at 30 µM
[6] = tested on: R275C; details: U2OS BacMam BK variants, at 30 µM
[7] = tested on: R275C/beta1; details: U2OS BacMam BK variants, at 30 µM
[8] = tested on: R275C/beta2Delta; details: U2OS BacMam BK variants, at 30 µM
[9] = tested on: R275C/beta4; details: U2OS BacMam BK variants, at 30 µM
[10] = tested on: R275C/Slo1WT/beta2; details: U2OS BacMam BK variants, at 30 µM

Chain of Calcium-activated potassium channel subunit alpha-1 (Homo sapiens) + Leucine-rich repeat-containing protein 26 (Homo sapiens) (Q2I0M4 whole entry, looked up, one chain of several): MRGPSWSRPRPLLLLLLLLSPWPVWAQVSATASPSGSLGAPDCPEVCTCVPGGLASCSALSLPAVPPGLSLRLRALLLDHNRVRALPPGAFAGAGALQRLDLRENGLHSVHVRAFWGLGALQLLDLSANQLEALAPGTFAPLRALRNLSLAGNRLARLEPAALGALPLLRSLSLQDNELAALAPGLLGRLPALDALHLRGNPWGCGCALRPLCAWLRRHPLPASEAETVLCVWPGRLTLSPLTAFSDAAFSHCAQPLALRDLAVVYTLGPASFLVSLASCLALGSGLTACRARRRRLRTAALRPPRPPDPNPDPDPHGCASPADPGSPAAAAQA

## O=C(NNc1c(Cl)cccc1Cl)c1csc(Cc2c(Cl)cccc2Cl)n1
[1]
  log fold change Tl+ flux: 0.031
[2]
  log fold change Tl+ flux: -0.0231
[3]
  log fold change Tl+ flux: 0.0346
[4]
  log fold change Tl+ flux: -0.048
[5]
  log fold change Tl+ flux: -0.0234
[6]
  log fold change Tl+ flux: 0.0148
[7]
  log fold change Tl+ flux: -0.0344
[8]
  log fold change Tl+ flux: 0.00139
[9]
  log fold change Tl+ flux: -0.00534
[10]
  log fold change Tl+ flux: 0.0322

## CC(=O)c1cc2cc(Cl)cc(Cl)c2oc1=O
[1]
  log fold change Tl+ flux: 0.0337
[2]
  log fold change Tl+ flux: 0.0359
[3]
  log fold change Tl+ flux: -0.0227
[4]
  log fold change Tl+ flux: -0.0296
[5]
  log fold change Tl+ flux: -0.0196
[6]
  log fold change Tl+ flux: -0.0332
[7]
  log fold change Tl+ flux: 0.029
[8]
  log fold change Tl+ flux: 0.0111
[9]
  log fold change Tl+ flux: -0.0163
[10]
  log fold change Tl+ flux: -0.0243

## Cc1nn(C)c(NCc2cccs2)c1[N+](=O)[O-]
[1]
  log fold change Tl+ flux: 0.0023
[2]
  log fold change Tl+ flux: 0.00245
[3]
  log fold change Tl+ flux: 0.0628
[4]
  log fold change Tl+ flux: 0.018
[5]
  log fold change Tl+ flux: 0.0148
[6]
  log fold change Tl+ flux: -0.00626
[7]
  log fold change Tl+ flux: -0.0048
[8]
  log fold change Tl+ flux: 0.028
[9]
  log fold change Tl+ flux: -0.0356
[10]
  log fold change Tl+ flux: -0.0229

## NC(=O)CN1C(=O)C(=Cc2ccco2)N=C1c1ccccc1
[1]
  log fold change Tl+ flux: -0.0123
[2]
  log fold change Tl+ flux: -0.0266
[3]
  log fold change Tl+ flux: -0.0599
[4]
  log fold change Tl+ flux: -0.0551
[5]
  log fold change Tl+ flux: -0.015
[6]
  log fold change Tl+ flux: -0.000262
[7]
  log fold change Tl+ flux: 0.031
[8]
  log fold change Tl+ flux: -0.0538
[9]
  log fold change Tl+ flux: 0.0139
[10]
  log fold change Tl+ flux: -0.0206

## Cc1cc(C(=O)ON=C(N)c2ccc([N+](=O)[O-])o2)no1
[1]
  log fold change Tl+ flux: 0.0152
[2]
  log fold change Tl+ flux: 0.0208
[3]
  log fold change Tl+ flux: 0.0122
[4]
  log fold change Tl+ flux: 0.0216
[5]
  log fold change Tl+ flux: 0.00414
[6]
  log fold change Tl+ flux: -0.00373
[7]
  log fold change Tl+ flux: 0.00585
[8]
  log fold change Tl+ flux: -0.00874
[9]
  log fold change Tl+ flux: 0.0176
[10]
  log fold change Tl+ flux: -0.0342

## CN1c2ccccc2C(C)(C)C12C=Cc1cc(Br)cc([N+](=O)[O-])c1O2 (stereo not given)
[1]
  log fold change Tl+ flux: 0.0436
[2]
  log fold change Tl+ flux: 0.162 (active)
[3]
  log fold change Tl+ flux: 0.0613
[4]
  log fold change Tl+ flux: 0.00641
[5]
  log fold change Tl+ flux: 0.0283
[6]
  log fold change Tl+ flux: 0.00244
[7]
  log fold change Tl+ flux: 0.132 (active)
[8]
  log fold change Tl+ flux: 0.0868 (active)
[9]
  log fold change Tl+ flux: 0.0424
[10]
  log fold change Tl+ flux: -0.0665
